# Measured values reported in PubChem BioAssay AID485344 (National Center for Advancing Translational Sciences (NCATS), 2010).
# In all, about 340,000 compounds went through this assay and about 6,900 (2%) were called active. What follows is part of a selection rich in actives, with near analogues and random picks from the rest. Values without a mark were called inactive. No stated cut-off is given here; in the data, active means inhibition above about 30%; inactive means below that, where a call was filed.
# Biological target: D(2) dopamine receptor (Homo sapiens) (UniProt P14416)
# Experiment: HTS Assay for Allosteric Antagonists of the Human D2 Dopamine Receptor: Primary Screen for Antagonists; further: 0% is about no effect
# Conditions: HEK293 TREx D2 cells, calcium flux, dopamine EC80; at 10 µM; stronger effect = higher value
# Procedure, shortened: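 HEK293 T-REx D2 cells, tet-induced, calcium dye no-wash. Cpd pintool add, 180 s kinetic, then EC80 DA, 180 s kinetic. Ca flux read.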
# D(2) dopamine receptor (Homo sapiens), sequence (P14416 whole entry, looked up): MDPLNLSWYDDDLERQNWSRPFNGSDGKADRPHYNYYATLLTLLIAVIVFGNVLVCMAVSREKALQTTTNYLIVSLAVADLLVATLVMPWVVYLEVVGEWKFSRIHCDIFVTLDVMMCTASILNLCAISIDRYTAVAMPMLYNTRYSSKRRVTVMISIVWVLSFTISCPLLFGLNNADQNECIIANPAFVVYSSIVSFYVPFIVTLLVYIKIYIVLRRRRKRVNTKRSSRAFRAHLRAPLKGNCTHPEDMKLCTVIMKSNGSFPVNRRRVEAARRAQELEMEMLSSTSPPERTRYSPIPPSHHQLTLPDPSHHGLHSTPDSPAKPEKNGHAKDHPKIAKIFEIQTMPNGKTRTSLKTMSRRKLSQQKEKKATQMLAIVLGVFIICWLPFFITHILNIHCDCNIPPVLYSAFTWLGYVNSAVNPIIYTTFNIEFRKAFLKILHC
row,SMILES,inhibition
1,CN(C(=O)CSc1nnc(-c2ccc3c(c2)OCO3)o1)C1CCS(=O)(=O)C1 (stereo not given),8.68%
2,Cc1ccc(C(C)(C)C)c(OCCCCN2CCCC2)c1,31% (active)
3,O=C(CSc1nnc(COc2ccc(Cl)cc2)n1Cc1ccco1)N1CCNC1=O,0.458%
4,O=C(CNC(=O)C1COc2ccccc2O1)N/N=C/c1cc(Br)c(O)c(Br)c1 (stereo not given),7.94%
5,CCCCN(C(=O)C(CCSC)N1C(=O)c2ccccc2C1=O)c1c(N)n(CCC)c(=O)[nH]c1=O (stereo not given),-4.67%
6,O=C(COC(=O)Cc1ccc(Br)cc1)Nc1ccc(N2CCOCC2)cc1,22.4%
7,CC(C(=O)N1CCc2ccccc21)N(C)CC(=O)Nc1ccc(F)cc1 (stereo not given),17.3%
8,Cc1onc(C(=O)NN)c1-c1csc(COc2ccccc2)n1,20.6%
9,O=C(O)c1cccnc1Sc1ncnc2sc3c(c12)CCC3,34.2% (active)
10,CCOC(=O)C1=C(c2ccccc2)O/C(=C(/C(=O)OC)C(F)(F)F)S1,39% (active)
11,Cc1cc(OCCN2CCCC2)cc(C(C)C)c1,46.1% (active)
12,COc1ccc(CNC(=O)C(C)NCc2ccccc2Cl)cc1 (stereo not given),2.26%
13,Cc1cccc(-n2c(Cc3cc(=O)[nH]c(=O)[nH]3)nnc2SCC(=O)Nc2cccc(C(F)(F)F)c2)c1,36.6% (active)
14,Cc1cccc(C(=O)NCC(=O)OCC(=O)N(C)CC(=O)Nc2ccccc2Cl)c1,-38.4%
15,COc1cc(C(=O)N(C)Cc2cccc(OC)c2OC)ccc1OCC(=O)Nc1cccc(C(F)(F)F)c1,-10.9%
16,O=C(Nc1ccccc1)c1nnsc1S(=O)(=O)c1ccc(Cl)cc1,35.7% (active)
17,COc1ccc(S(=O)(=O)N2CCOCC2)cc1NC(=O)Cc1coc2cc(C)ccc12,-8.41%
18,S=C(Nc1cccc(Cl)c1)Nc1ccc2cn[nH]c2c1,-2.72%
19,COc1ccc(C2=NN(C(=O)CSc3nc(=O)n4ccc(C)cc4n3)C(c3ccc(C)cc3)C2)cc1 (stereo not given),-6.53%
20,Cc1csc(NC(=S)Nc2cccc(Cl)c2)n1,32.1% (active)
21,Cc1ccsc1C(=O)NCCc1ccco1,11.7%
22,CCOC(=O)C1CCN(C(=O)c2ccccc2N(C)S(=O)(=O)c2ccccc2)CC1,-8.5%
23,O=C(C(Cl)Cl)N1CCN(c2ccccn2)CC1,1.9%

row,SMILES,inhibition
1,Cc1oc(-c2ccccc2F)nc1CS(=O)CC(=O)NCCN1CCCCC1C (stereo not given),-10.8%
2,Cc1cc(C(=O)N/N=C\C(Br)=C\c2ccccc2)c(C)o1,1.9%
3,CCc1ccc(S(=O)(=O)Nc2cc3c(cc2N2CCCCC2)n(C)c(=O)c(=O)n3C)cc1,4.98%
4,CCN(CC)CCNC(=O)c1cc(S(C)(=O)=O)ccc1OC,99% (active)
5,O=C(CSCc1ccc(Cl)cc1)N1CCN(Cc2ccc3c(c2)OCO3)CC1,15.1%
6,Fc1cccc(Cl)c1CSc1ccc(-c2ccco2)nn1,-10.9%
7,O=C(C(NS(=O)(=O)c1cccc2nsnc12)c1ccccc1)N1CCN(c2ccccc2)CC1 (stereo not given),1.2%
8,COc1cc([N+](=O)[O-])ccc1NC(=O)COC(=O)CCOc1ccc(C)cc1,-25.8%
9,O=S(=O)(c1ccc(OCC(O)CN2CCN(c3ccccc3Cl)CC2)cc1)N1CCOCC1 (stereo not given),-9.57%
10,COc1ccccc1C(=O)NCC(=O)NCCSc1ccc(Br)cc1,-18.2%
11,Cc1ccc(Cl)cc1NC(=O)COC(=O)C1CCCCC1,-6.03%
12,CCCN(CC(=O)Nc1ccccc1C)C(=O)c1ccc2[nH]c3c(c2c1)CC(C)CC3 (stereo not given),-19.6%
13,Cc1cc(Br)ccc1NC(=O)CN(C)C(=O)CN1C(=O)NC2(CCCC2)C1=O,7.4%
14,CCN(CC)c1ccc(NC(=O)CN2C(=O)NC3(CCc4ccccc43)C2=O)cc1 (stereo not given),2.26%
15,COc1ccc(OC)c(CNC(=O)Cn2nc(C)c3c(C)n(-c4ccc(C)cc4)nc3c2=O)c1,30% (active)
16,O=C(COC(=O)c1ccccc1SCC(=O)N1CCCC1)Nc1ccccc1OC(F)F,-3.18%
17,Cc1csc(=O)n1CCC(=O)OCC(=O)NNC(=O)c1ccc(Br)cc1,-9.52%
18,COC(=O)c1ccc(-c2c(-c3ccccc3)ncc3cc(OC)c(OC)cc23)cc1,-1.67%
19,COc1ccccc1NC(=O)CN(c1ccccc1OC)S(=O)(=O)c1ccccc1,-0.319%
20,O=C(NCCCN1CCN(c2ccccc2F)CC1)C1CCC(=O)N1C1CCCCC1 (stereo not given),55.7% (active)
21,O=S(=O)(c1ccccc1)c1nc(-c2ccccc2)oc1NCCCN1CCOCC1,47.7% (active)
22,O=C1C=C(c2cccc(Cl)c2O)C[C@@H](c2ccc(F)cc2)C1,6%
